# In PubChem BioAssay (NCI):
# Compounds without any hit were thinned out: in the full panel of roughly 83,000, 20% have a hit.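 The test compound was applied at a single concentration to cells in 96-well plates for 48 hours, and percent growth was recorded.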 Values without a mark were called inactive. Calls of active or inactive are those of the source. The calls were made as follows: active = growth percent below 10; inactive = the rest.
# How the values were obtained:
# Assay in all cases: NCI-60 one-dose screen, 48 h (100 = growth as untreated, 0 = no growth, -100 = all killed)
# Details in all cases: 10 µM unless noted
# HCT-15 colon = tested on: HCT-15 colon
# HT29 colon = tested on: HT29 colon
# SNB-75 CNS = tested on: SNB-75 CNS
# SNB-19 CNS = tested on: SNB-19 CNS
# U251 CNS = tested on: U251 CNS
# PC-3 prostate = tested on: PC-3 prostate
# SK-MEL-5 melanoma = tested on: SK-MEL-5 melanoma
# UACC-62 melanoma = tested on: UACC-62 melanoma
# LOX IMVI melanoma = tested on: LOX IMVI melanoma
# SK-MEL-28 melanoma = tested on: SK-MEL-28 melanoma
# SK-MEL-2 melanoma = tested on: SK-MEL-2 melanoma
# EKVX NSCLC = tested on: EKVX NSCLC
# SN12C renal = tested on: SN12C renal
# UO-31 renal = tested on: UO-31 renal
# TK-10 renal = tested on: TK-10 renal
# ACHN renal = tested on: ACHN renal
# CAKI-1 renal = tested on: CAKI-1 renal
# A498 renal = tested on: A498 renal
# CCRF-CEM leukemia = tested on: CCRF-CEM leukemia
# MOLT-4 leukemia = tested on: MOLT-4 leukemia
SMILES,growth (HCT-15 colon),growth (HT29 colon),growth (SNB-75 CNS),growth (SNB-19 CNS),growth (U251 CNS),growth (PC-3 prostate),growth (SK-MEL-5 melanoma),growth (UACC-62 melanoma),growth (LOX IMVI melanoma),growth (SK-MEL-28 melanoma),growth (SK-MEL-2 melanoma),growth (EKVX NSCLC),growth (SN12C renal),growth (UO-31 renal),growth (TK-10 renal),growth (ACHN renal),growth (CAKI-1 renal),growth (A498 renal),growth (CCRF-CEM leukemia),growth (MOLT-4 leukemia)
COc1ccc(OC)c(C(=O)/C=C/c2cc3c(c(OC)c2OC)OCO3)c1,47.3%,60.3%,52%,71.5%,50.4%,61.8%,68.4%,55.4%,47.8%,89.7%,83.6%,73%,74.7%,63.6%,122%,68%,52%,69.9%,40.1%,52.8%
Cc1cc(Cl)ccc1Nc1nc(C(F)(F)F)ccc1C(=O)N/N=C/c1ccc([N+](=O)[O-])cc1,-1.51% (active),-26.6% (active),-12.2% (active),22.7%,-13.9% (active),-43.7% (active),84.7%,12.6%,7.3% (active),5.64% (active),-33.5% (active),-8.42% (active),4.6% (active),-27.1% (active),-8.71% (active),-22.9% (active),2.14% (active),88.9%,-12.9% (active),-5.84% (active)
Cc1cc(Cl)ccc1NC(=O)c1cc2ccccc2cc1O,13.2%,80.5%,38.1%,20%,-14% (active),0.952% (active),8.89% (active),19.1%,28.9%,41.6%,-2.55% (active),44.2%,3.74% (active),-2.52% (active),-0.787% (active),8.67% (active),-5.76% (active),-12.8% (active),8.07% (active),17.7%
COc1ccc2nc3ccc(OC)cc3c(SCCCN)c2c1,47.3%,37.4%,89.3%,94.8%,82.7%,65.6%,108%,113%,63.1%,121%,110%,87.1%,67.9%,53.3%,114%,43.7%,74.1%,83.2%,10.5%,-5.22% (active)
COC(=O)/C(CCC=C(C)C)=C1\[C@@H](OC(C)=O)C[C@@]2(C)[C@H]1C[C@@H](O)[C@H]1[C@@]3(C)CC[C@H](NCCN)[C@@H](C)[C@@H]3CC[C@@]12C,55%,33.5%,73%,95.1%,69.1%,59.6%,88.3%,89.5%,84.5%,89.2%,92.6%,82.2%,81.2%,69.4%,101%,99.6%,88.3%,94.4%,79.4%,-13.2% (active)
Fc1ccc(Nc2nc3nonc3nc2Nc2ccc(I)cc2)cc1,6.8% (active),3% (active),-5.57% (active),18.6%,-45% (active),4.86% (active),-72.7% (active),-21.4% (active),-26.9% (active),17.1%,-39.7% (active),3.92% (active),-5.7% (active),-7.55% (active),-2.84% (active),4.53% (active),11.3%,-36.1% (active),1.66% (active),-35.7% (active)
CCN(CC)CCOc1ccc(-c2c(-c3ccccc3)c(=O)oc3ccccc23)cc1,72.2%,51.7%,81.8%,90.7%,85.5%,64.9%,71.6%,82.7%,81.3%,98.6%,82.5%,94.6%,80.3%,61.5%,95.9%,100%,97.5%,72%,95.7%,80.7%
O=C(c1cc2ccccc2o1)c1nn(-c2ccccc2)/c(=N/N=Cc2cn(-c3ccccc3)nc2-c2cc3ccccc3oc2=O)s1,87.8%,107%,97.2%,101%,83.1%,93%,102%,97.2%,95.6%,114%,100%,92.7%,113%,68.5%,107%,102%,79.1%,116%,92.8%,93.3%
CC1(C)CC2=C3C=C[C@@H]4[C@@]5(C)CCC(=O)C(C)(C)[C@@H]5CC[C@@]4(C)[C@]3(C)CC[C@@]2(C(=O)O)CC1=O,57.2%,50.4%,10%,96.5%,61.2%,74.3%,55.2%,64%,87.2%,46.5%,68.3%,63.3%,85.1%,44.4%,61.2%,40.8%,52.3%,42.1%,58%,54.6%
COc1ccc(/C=N/C2=C(C#N)C(c3cccc(Cl)c3)c3c(ccc4ccccc34)O2)cc1 (stereo not given),16.7%,10.3%,-30.1% (active),26.8%,25.6%,23.8%,31.3%,36.3%,26.7%,70.1%,51.2%,33.9%,39.6%,43%,82%,31%,20.3%,-4.91% (active),16.9%,21.8%
COc1cc(OC)cc(C2=C3CC[C@@H]4[C@H](CC[C@]5(C)C(=O)CC[C@@H]45)C3=CC3C(O)c4cccnc4N4C(=O)COC234)c1 (stereo not given in full),100%,104%,72.9%,92%,93.8%,94.7%,98.1%,94.1%,95.9%,115%,108%,101%,101%,86.2%,96.5%,102%,86.6%,91.6%,104%,96.2%
C#CCOc1cccc(Nc2ncnc3ccc(NC(=O)CCl)cc23)c1,-41.6% (active),-78.6% (active),28%,-23.7% (active),-60.7% (active),-59.3% (active),-92.8% (active),-67.5% (active),-75.4% (active),-17.2% (active),-47.9% (active),-45.2% (active),-24.7% (active),-87.8% (active),-60.8% (active),-80.8% (active),1.72% (active),-2.12% (active),-56.9% (active),-25.1% (active)
CNC(=O)c1cc(Oc2ccc3c(c2)sc2nc(-c4cc(OC)c(OC)c(OC)c4)cn23)ccn1,54.1%,65.3%,50.3%,82.2%,61.9%,34.3%,-13.9% (active),44.5%,58%,63.5%,54.3%,50.2%,53.1%,30.3%,50.3%,51.9%,43.6%,53.7%,39.4%,18.3%
NC(=O)CCC(C(=O)O)N1C(=O)c2ccc(O)cc2C1=O (stereo not given),101%,119%,128%,110%,100%,98.6%,107%,111%,97.2%,124%,97%,101%,108%,93.1%,114%,93.1%,80%,115%,91.1%,59.1%
COc1ccc(C(c2cc(OC)c(OC)c(OC)c2)N2CCN(c3ccccc3)CC2)cc1 (stereo not given),67.6%,63.5%,90.2%,84.1%,96.4%,73.3%,85.2%,55.2%,87.3%,84.5%,69.3%,99.6%,101%,73.4%,106%,98%,86.4%,89.2%,82.6%,72.8%
